CHRM1 agonist: human M1 muscarinic receptor agonists, primary screen, Fluo-8 calcium fluorescence, CHO-K1 cells, HTS. Muscarinic acetylcholine receptor M1 (Homo sapiens), P11229. CHO-K1 hM1, agonist mode; 0% DMSO, 100% acetylcholine EC100. activation, % at 3 µM. 360,000 tested, 0.33% active;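 active means activation above the run's mean compound activation plus 3 SD, cut at about 16% in these data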;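 further: peak over basal fluorescence ratio within a 140 s kinetic read after compound addition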
Target sequence (P11229 whole entry, looked up): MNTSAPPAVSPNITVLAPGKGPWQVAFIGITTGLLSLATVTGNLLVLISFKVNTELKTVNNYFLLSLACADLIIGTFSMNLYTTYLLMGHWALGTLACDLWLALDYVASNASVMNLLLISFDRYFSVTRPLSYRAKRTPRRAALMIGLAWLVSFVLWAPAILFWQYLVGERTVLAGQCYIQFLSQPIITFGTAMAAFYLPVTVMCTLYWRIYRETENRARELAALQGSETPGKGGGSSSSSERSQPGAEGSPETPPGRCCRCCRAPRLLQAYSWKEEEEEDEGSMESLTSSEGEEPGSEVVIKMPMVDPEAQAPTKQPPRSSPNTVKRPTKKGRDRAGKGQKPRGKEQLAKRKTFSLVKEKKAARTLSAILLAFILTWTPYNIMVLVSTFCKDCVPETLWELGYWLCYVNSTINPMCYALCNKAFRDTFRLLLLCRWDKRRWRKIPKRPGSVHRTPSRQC
CHRM1 antagonist: human M1 muscarinic receptor antagonists, primary screen, CHO-K1 cells, Fluo-8 calcium fluorescence, 1536-well | Muscarinic acetylcholine receptor M1 (Homo sapiens), P11229 | CHO-K1 hM1, ACh EC80 antagonist | inhibition, % at 3 µM | 360,000 tested, 1.3% active | AID 588852, 2011;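 active means percent inhibition above its own plate's cutoff, namely the mean of that plate's compound wells plus 3 SD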;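 further: peak over basal fluorescence ratio during 140 s after agonist addition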
CHO-K1 Ca ag: counter-screen for M1 agonists: effect in parental CHO-K1 cells; AID 602248, 2012; Fluo-8 calcium fluorescence; scaled to maximal ATP response, vehicle zero; 360,000 tested, 0.48% active; activation, % at 3 µM; in the data active means activation above about 15%;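 further: untransfected CHO-K1 host cells lacking M1 receptor as counterscreen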
M1 PAM: human M1 muscarinic receptor positive allosteric modulators, primary screen, CHO-K1 cells, Fluo-8 calcium fluorescence, 1536-well; 360,000 tested, 0.088% active; CHO-K1 hM1, ACh EC20; 0% = ACh EC20, 100% = maximal ACh; AID 588819, 2011; activation, % at 3 µM; in the data active means activation above about 19%, passing the limit was not always enough
M1 PAM parental: nonselective calcium activators in parental CHO-K1 cells, primary screen, counter-screen for M1 PAM project, cell-based, Fluo-8 calcium fluorescence, full deck, 1536-well | activation, % at 3 µM | 360,000 tested, 0.02% active | ATP EC20; 0% at ATP EC20, 100% at ATP max | AID 602247, 2012;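 active means activation above the run cutoff, the mean activation of all test compounds plus 3 SD, cut at about 40% in these data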;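 further: peak over basal fluorescence ratio in a 140 s read after ATP addition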
CHO-K1 Ca antag: nonselective inhibitor or artifact in parental CHO-K1 cells; 360,000 tested, 0.6% active; inhibition, % at 3 µM; ATP-induced calcium, Fluo-8 fluorescence;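 active means inhibition above a per-plate cutoff, the plate's mean sample inhibition plus 3 SD, cut at about 24% in these data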
Numbers stand for hits; 0 = inactive; - = not tested or not shown. Hits are enriched below; roughly 2.4% of the tested compounds scored in any of these assays.

SMILES	CHRM1 agonist	CHRM1 antagonist	CHO-K1 Ca ag	M1 PAM	M1 PAM parental	CHO-K1 Ca antag
O=C(Nc1nnc(CCN2CCCCC2)s1)c1ccccc1Cl	0	0	20	0	0	0
COc1ccc(/C=N/NC(=O)c2nc(-c3ccccc3)cc(-c3ccccc3)n2)cc1O	0	38	0	0	0	0
CN(c1ccccc1)S(=O)(=O)c1cccc(C(=O)OCC(=O)NCc2ccccc2)c1	0	0	0	0	0	0
Cc1ccc2c(c1)NC(=O)C(CC(=O)NCCCN1CCCC1)O2 (stereo not given)	0	0	0	0	0	0
NC(=O)c1ccc(N2CCN(S(=O)(=O)c3cccs3)CC2)c([N+](=O)[O-])c1	0	35	17	0	0	0
O=C1c2cc([N+](=O)[O-])ccc2-c2cc(Br)c(N=C(NO)C(F)(F)F)cc21	0	0	0	0	0	0
O=C(CCl)N(c1ccccc1)C1CCS(=O)(=O)C1 (stereo not given)	0	0	22.6	0	0	0
COc1cccc(CN2CCCC(C(=O)c3ccc4c(c3)OCO4)C2)c1O (stereo not given)	0	41	0	0	0	0
COCc1cc(C)nc(SCC[N+](C)(C)CC(=O)Nc2cccc(C(F)(F)F)c2)c1C#N	0	40.2	0	0	0	0
Cc1nc2ccc(S(=O)(=O)Nc3cccc(-c4nc5cccnc5s4)c3)cc2s1	0	0	0	0	0	30.0
CN(C)CCCN1C(=O)c2cccc3c(Br)ccc(c23)C1=O	0	0	0	0	0	0
COc1ccc(/C=C/C(=O)Nc2cccc(C(C)=O)c2)cc1	0	0	19	0	0	0
CC(C)NC(=O)c1ccc2c(=O)n(C3CCCC3)c(=S)[nH]c2c1	0	0	0	0	0	0
COc1ccc(NCC(=O)N/N=C/C=C\c2ccccc2)cc1	0	0	0	0	0	0
CSc1ccc2c(c1)C(N1CCN(C)CC1)Cc1ccc(F)cc1S2 (stereo not given)	0	69.2	0	0	0	0
O=C(COC(=O)c1ccc(NS(=O)(=O)c2ccc3c(c2)OCCO3)cc1)NC1CCS(=O)(=O)C1 (stereo not given)	0	0	0	0	0	25
CCc1nc2c(OCC(=O)c3ccc(F)cc3)cccn2c1N(C)C(=O)c1cccs1	0	0	0	0	0	26.5
Cc1ccccc1CNC(=O)c1ccccc1N(C)S(=O)(=O)c1ccccc1	0	0	0	0	0	0
COC(=O)c1cc(S(=O)(=O)NCCc2sccc2C)c[nH]1	0	0	0	0	0	0
Cc1ccc2oc(C(=O)N3CCN(Cc4nccn4C)CC3)c(C)c2c1	0	0	0	0	0	0
Cc1cccc(N/C(=N/S(=O)(=O)c2ccccc2)c2ccccc2)n1	0	0	0	0	0	0
COCCN1CCC(CNCc2cn[nH]c2-c2ccc(C)c(C)c2)C1 (stereo not given)	0	0	0	0	0	0
OCc1cc(-c2ccc(Cl)c(Cl)c2)on1	0	0	0	0	0	0
Cn1c(SCCN2CCCC2)nnc1C1CCN(S(=O)(=O)c2ccc(F)cc2)CC1	0	33	0	0	0	0
O=C1CC(c2cccnc2)c2cc3c(cc2N1)OCCO3 (stereo not given)	0	39	0	0	0	0
SMILES	CHRM1 agonist	CHRM1 antagonist	CHO-K1 Ca ag	M1 PAM	M1 PAM parental	CHO-K1 Ca antag
CC(C(=O)NC(C)(C)C)N(Cc1cccs1)C(=O)CCN1CCc2ccccc21 (stereo not given)	0	0	22	0	0	0
COc1ccc(-[n+]2c(C)cc(/C=C3\Sc4ccccc4N3C)cc2C)cc1	0	80.8	20.7	0	0	40.3
C[N+]12CCC(CC1)C(OC(=O)C(O)(c1ccccc1)c1ccccc1)C2 (stereo not given)	0	98	0	0	0	0
O=C1c2cccc3cccc(c23)C(=O)N1CCCc1n[nH]c(=S)n1-c1ccccc1	0	31.1	0	0	0	0
C/C(=N\NC(=O)c1ccc(CSc2cccc3cccnc23)cc1)C1CCCCC1	51.6	0	0	0	0	0
COc1ccc(C2(C)NC(=O)N(CC(=O)Nc3cccnc3Cl)C2=O)cc1 (stereo not given)	0	0	0	0	0	0
COc1cccc(-c2nc(CS(=O)(=O)CC(=O)NCCCc3ccccc3)c(C)o2)c1	0	40	0	0	0	0
O=C(NCC1CCN(Cc2ccccc2F)CC1)C1CCCN(c2ncnc3c2nc2n3CCCCC2)C1 (stereo not given)	0	90.6	0	0	0	0
O=C(Nc1ccc(F)cc1F)N1CCN(CCc2ccccc2)CC1	0	0	30	0	0	0
CC(=O)c1ccc(N2CCN(C(=O)C3CCN(S(=O)(=O)c4cccs4)CC3)CC2)cc1	0	0	0	0	0	0
COC(=O)C1=CN(Cc2ccccc2)C=C(C(=O)OC)C1c1ccc(OC)c(OC)c1	0	0	0	0	0	0
C#CCOCCOCCOCCNc1nc(N2CCOCC2)nc(N2CCN(C(=O)[C@H](CCC(=O)O)n3cc(C(N)Cc4ccc(O)cc4)nn3)CC2)n1 (stereo not given in full)	0	0	0	0	0	0
Nc1nonc1-n1nnc(C(=O)N/N=C/c2cccs2)c1-c1ccc2c(c1)OCO2	43	0	42	0	0	0
CC(=O)CC(=O)Nc1ccn(-c2ccccc2)n1	0	0	0	0	0	27.2
Cc1ccc(C(C)NC(=S)NCc2ccc(F)cc2)cc1C (stereo not given)	0	0	0	0	0	0
O=C(O)CC(C(=O)OCC1CCCO1)N1CCOCC1 (stereo not given)	0	0	0	0	0	0
CN(CC(=O)Nc1ccc(Cl)c(C(F)(F)F)c1)CC(=O)NC1CCCCC1	0	26	0	0	0	0
COc1cccc(-c2cnc(C(O)c3ccc(Cl)cc3C)[nH]2)c1 (stereo not given)	0	0	0	0	0	0
O=C(CC1C(=O)NCCN1Cc1ccccc1)NCCC1=CCCCC1 (stereo not given)	0	0	0	0	0	0
O=C(NCC1CCN(Cc2cccc(Cl)c2)CC1)C1CCCN(c2ncnc3c2nc2n3CCCCC2)C1 (stereo not given)	0	75.3	0	0	0	0
Nc1ccc2cc3[nH]c4cc(N)ccc4c3nc2c1	35.7	57.1	33.2	0	0	56.8
Cc1ccc(OCC(=O)Nc2ccncc2)c(C)c1	0	0	0	0	0	29.1
CCc1c(C)sc(NC(=O)c2cc(-c3ccc(O)cc3)on2)c1C#N	0	0	0	0	0	32.6
COc1ccc(CCn2c(S)nc3ccccc3c2=O)cc1	0	0	0	0	0	0

Assay outcomes: PubChem, The Scripps Research Institute Molecular Screening Center
